Results taken from PubChem BioAssay (NCI).
About 79,000 compounds went through this panel and 15% of them were active in at least one assay; those are over-represented in the sample as a whole. The source made the active and inactive calls. Cut-off read from the data, not from the text of the source: active = growth inhibition above about 70%; inactive = the rest.

Assay: NCI Yeast Anticancer Drug Screen. Data for the CLN2oe strain (AID 163);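 note: 0% = growth of vehicle-only control cultures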
Conditions: S. cerevisiae CLN2oe strain, hits give high values
Protocol: Growth inhibition of yeast strains with defined genetic alterations is measured as a screen for potential anti-cancer activity. Selected strains with alterations in DNA damage repair or cell cycle control were exposed to compounds and growth inhibition was measured relative to vehicle treated controls. The strain used in this assay is CLN2oe

Measured: growth inhibition

Clc1c(Cl)c(Cl)c2c(nnn2C2CCCO2)c1Cl (stereo not given)
inactive: at 1.2 µM -11% | at 3.7 µM 1% | at 11.0 µM 0% | at 33.0 µM 9% | at 100.0 µM 33%

CC(=O)c1cc2c(Cl)cc(Cl)cc2oc1=O
inactive: at 1.2 µM -26% | at 3.7 µM -22% | at 11.0 µM -7% | at 33.0 µM -10% | at 100.0 µM -5%

CCCCC(=O)c1c(O)nc2sccn2c1=O
active: at 33.0 µM 78% | at 100.0 µM 89%
inactive: at 1.2 µM 9% | at 3.7 µM 5% | at 11.0 µM 26%

On1cnc(=S)c2[nH]cnc21
inactive: at 1.2 µM 23% | at 3.7 µM 9% | at 11.0 µM -10% | at 33.0 µM 19% | at 100.0 µM 11%

O=C(/C=C/c1cccc2ccccc12)c1ccc(Cl)cc1
inactive: at 1.2 µM 5% | at 3.7 µM 4% | at 11.0 µM -27% | at 33.0 µM -35% | at 100.0 µM -43%

N#C/C(=C/c1c(Cl)cccc1Cl)C(N)=O
active: at 100.0 µM 81%
inactive: at 1.2 µM 9% | at 3.7 µM -2% | at 11.0 µM 3% | at 33.0 µM 18%

CC(=O)CC(=O)/C=C/c1cccs1
inactive: at 1.2 µM -27% | at 3.7 µM -30% | at 11.0 µM -24% | at 33.0 µM 2% | at 100.0 µM 38%

COc1ccc(N2C(=O)CC(Cl)C2=O)cc1 (stereo not given)
inactive: at 1.2 µM -12% | at 3.7 µM -12% | at 11.0 µM -12% | at 33.0 µM 0%
active: at 100.0 µM 78%
